Screening data: PubChem BioAssay, National Center for Advancing Translational Sciences (NCATS)
Shiga inhibitor = A qHTS for Small Molecule Inhibitors of Shiga Toxin; 290,000 tested, 9.2% active; inhibition, % at 38.7 µM; Vero cells, Shiga toxin protein synthesis inhibition reporter; AID 2315, 2010; in the data active means inhibition mostly above about 28%, no sharp cut-off; inactive means mostly below about 43%; further: 0% is about no effect
SARS PLpro yeast = qHTS of Yeast-based Assay for SARS-CoV PLP; S. cerevisiae expressing SARS-CoV PLpro, growth rescue; Potency, µM (titrated, usually from 32.9 µM), inactives show at the top dose activity, positive = growth rescue, hits mostly activators; 330,000 tested, 0.19% active; calls by dose curve; further: potency means the concentration at half of the fitted maximal effect; 0% is about no effect; nearly all actives have a fitted effect of over 55% in size
Pf growth 96h = Primary qHTS for delayed death inhibitors of the malarial parasite plastid, 96 hour incubation; 320,000 tested, 6.9% active; P. falciparum luciferase reporter growth, 96 h; Potency, µM (titrated, usually from 28.7 µM), for inactives: at the top dose activity change, negative = inhibition, actives largely listed as inhibitors; further: potency means the concentration at half of the fitted maximal effect; on the % scale 0 is the no-effect control and ±100 the full control effect
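Erythrocytes infected with luciferase-expressing P. falciparum were dispensed at 2% hematocrit and 0.05% parasitemia (final), then incubated with compounds 96 hours at 37 C in 5% CO2. Luminescence after detection reagent addition reported growth.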
AMA1-RON2 inh = qHTS for Inhibitors of AMA1-RON; Towards Development of Antimalarial Drug Lead: Primary Screen | Plasmodium falciparum AMA1 (3D7) - RON2 peptide interaction | AlphaScreen AMA1-biotinylated RON2 peptide binding | Potency, µM (titrated, usually from 58.2 µM), without a hit: at the top dose activity change, negative = inhibition, hits mostly inhibitors | 360,000 tested, 0.2% active;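 further: potency means the concentration at half of the fitted maximal effect; 0% = vehicle wells and -100% = peptide control; nearly all actives have a fitted effect of over 45% in size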
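AMA1 (3D7) with his tag at 25 nM final met compounds first, then biotinylated RON2 peptide at 25 nM; detection used donor plus acceptor beads, 10 µg/mL apiece, read by AlphaScreen after 30 min at room temperature.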
CHX counter = Cycloheximide Counterscreen for Small Molecule Inhibitors of Shiga Toxin; cell reporter, cycloheximide protein synthesis inhibition counterscreen; AID 2314, 2010; 300,000 tested, 12% active; max response, %; in the data active means max response mostly above about 13%, no sharp cut-off; inactive means mostly below about 14%; further: read at 38.3 µM for the half of the compounds with a filed dose; 0% is about no effect
Pf growth 48h = Primary qHTS for delayed death inhibitors of the malarial parasite plastid, 48 hour incubation; P. falciparum luciferase growth in erythrocytes, 48 h; Potency, µM (highest dose often 28.7 µM), for inactives: top-dose activity change, negative = inhibition, hits mostly inhibitors; 310,000 tested, 5.9% active; AID 504832, 2011; further: potency means the concentration at half of the fitted maximal effect; on the % scale 0 is the no-effect control and ±100 the full control effect
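Firefly luciferase activity from engineered P. falciparum reports growth; inhibitors lower the luminescent signal. Cultures contained 2% hematocrit erythrocytes at 0.1% final parasitemia.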
Active calls of the source: *; [ ] = dose if it differs, or a comment. An excerpt weighted towards active compounds, which were near 19% of everything screened. Unless noted, the call rests on the fitted dose curve; in most records, active means well fitted curve in the direction sought with a large enough effect; inconclusive means small, poorly fitted or top-dose-only effect, or another doubt; inactive means no such curve, though single readings can be large; an effect the other way counts as inactive or inconclusive.

For CSc1ncccc1C(=O)OCc1ccccc1F the results were Shiga inhibitor 66.5*, SARS PLpro yeast 4.6%, Pf growth 96h 1.5%, AMA1-RON2 inh 19.7%, CHX counter 21.8* and Pf growth 48h inconclusive.
Cc1cccc(OS(=O)(=O)NC(=O)OCC2CCCN3CCCCC23)c1 (stereo not drawn) was read as Shiga inhibitor -8.8, SARS PLpro yeast -2.0%, Pf growth 96h 23.8%, AMA1-RON2 inh 30.1%, CHX counter -6.2 and Pf growth 48h -4.6%.
C(=C\c1ccccc1)/C=N/Nc1nncc(-c2ccccc2)n1 was read as Shiga inhibitor -4.8, SARS PLpro yeast 9.4%, Pf growth 96h 29.3%, CHX counter 9.0 and Pf growth 48h 20.9%.
O=C(NC12CC3CC(CC(C3)C1)C2)N1CCN(C(=O)c2ccco2)CC1 was read as Shiga inhibitor 10.5, SARS PLpro yeast -1.6%, Pf growth 96h -1.3%, AMA1-RON2 inh 0.8%, CHX counter 28.1 and Pf growth 48h 34.7%.
`CCc1ccc(C(=O)COC(=O)c2ccc(Cl)nc2)cc1` gave Shiga inhibitor 65.2*, SARS PLpro yeast -1.1%, Pf growth 96h 270.9%, AMA1-RON2 inh 23.7%, CHX counter 41.5* and Pf growth 48h inactive.
Cc1ccccc1C(=O)N=c1sccn1C was read as Shiga inhibitor 46.0, SARS PLpro yeast 8.6%[6.58 µM], Pf growth 96h 60.2%, AMA1-RON2 inh 24.8% and CHX counter 12.8*.
COc1ccc2cc(C3CC(c4ccco4)=NN3S(=O)(=O)c3ccccc3)c(Cl)nc2c1 (stereo not drawn) was read as Shiga inhibitor 33.0*, SARS PLpro yeast -4.0%, Pf growth 96h inconclusive, AMA1-RON2 inh -20.4%, CHX counter 17.2 and Pf growth 48h inconclusive.
For COc1ccc(CN2C(=O)c3ccccc3C2c2nnnn2-c2c(C)cccc2C)cc1OC (stereo not drawn) the results were AMA1-RON2 inh -5.9%.
COc1ccccc1-c1oc2ccccc2c1-c1ccc2c(c1)OCO2 was read as SARS PLpro yeast -5.2%, Pf growth 96h inconclusive, AMA1-RON2 inh 8.2% and Pf growth 48h inconclusive.
For CNC(=O)c1cccn(Cc2cccc(C(F)(F)F)c2)c1=O the results were Shiga inhibitor 18.3, SARS PLpro yeast -1.0%, Pf growth 96h -17.2%, AMA1-RON2 inh 0.0%, CHX counter -2.8 and Pf growth 48h 1.5%.
O=C(CSCc1ccccc1F)NCc1ccccc1 was read as Shiga inhibitor 72.5, SARS PLpro yeast 0.6%, Pf growth 96h -22.6%, AMA1-RON2 inh -0.7%, CHX counter 44.2* and Pf growth 48h 253.4%.
For [2H]C([2H])(CCOS(N)(=O)=O)c1ccccc1 the results were Shiga inhibitor -7.2, SARS PLpro yeast 7.8%, Pf growth 96h -19.9%, AMA1-RON2 inh -2.2%, CHX counter -4.7 and Pf growth 48h 14.9%.
CC[C@H](CO)Oc1cc(NCc2cccc(N)c2)c2ncn(C(C)C)c2c1 was read as AMA1-RON2 inh -24.3%.
CC(=O)N1CCC(N2CCCC(C(=O)c3cccc(Cl)c3)C2)CC1 (stereo not drawn) was read as Shiga inhibitor -18.2, SARS PLpro yeast -0.4%, Pf growth 96h inconclusive, AMA1-RON2 inh 10.1%, CHX counter -2.0 and Pf growth 48h 0.9%.
For COc1cccc(C2CC(c3cccs3)=NN2C(=O)CSc2nc3ccccc3s2)c1OC (stereo not drawn) the results were Shiga inhibitor 13.2, SARS PLpro yeast 2.0%, Pf growth 96h 7.38µM*, AMA1-RON2 inh -15.0%, CHX counter 3.4 and Pf growth 48h inconclusive.
